Experimental data from PubChem BioAssay (NCATS).
Results filed as inconclusive are left out. The source made the active and inactive calls. The call rests on the fitted dose curve; in most records, active means well fitted activation curve with a large enough effect; inconclusive means small, poorly fitted or top-dose-only effect; inactive means no such curve, though single readings can be large or run the other way.

target: Cellular tumor antigen p53 (Homo sapiens) (UniProt P04637); assay: Primary qHTS for small molecule compounds that upregulate eGFP-tagged delta133p53alpha (in N-terminal) cells. (AID 2060322); conditions: NCI-H358 eGFP-delta133p53alpha fluorescence, 24 h; activation: active compounds read high; further: nearly all actives have a fitted effect of over 75% in size;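 on activation: cells pre-induced with doxycycline then dosed without doxycycline; series mostly up to about 56 µM; 0% = DMSO vehicle and 100% = reference activator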
Sequence (P04637 whole entry, looked up): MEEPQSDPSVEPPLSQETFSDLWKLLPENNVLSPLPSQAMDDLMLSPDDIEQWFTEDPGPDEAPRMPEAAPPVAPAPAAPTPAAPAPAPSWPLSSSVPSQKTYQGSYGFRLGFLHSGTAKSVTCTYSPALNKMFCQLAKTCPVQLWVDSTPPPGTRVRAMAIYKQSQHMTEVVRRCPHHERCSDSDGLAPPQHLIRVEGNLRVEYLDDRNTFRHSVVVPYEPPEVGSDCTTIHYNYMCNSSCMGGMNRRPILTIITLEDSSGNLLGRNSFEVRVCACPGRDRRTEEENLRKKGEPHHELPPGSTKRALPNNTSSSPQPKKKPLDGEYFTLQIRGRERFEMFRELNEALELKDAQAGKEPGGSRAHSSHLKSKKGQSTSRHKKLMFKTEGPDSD
How it was run: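 NCI-H358 cells pre-induced 24 h with 10 ng/ml doxycycline for eGFP-delta133p53alpha, plated dox-free and exposed 24 h at 37C to titrated compounds. Fixed, Hoechst-stained; gated GFP peak intensity by laser scanning cytometry, normalized to DMSO (0%) and 57.5 uM 5-azacytidine (100%).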
Potency means the concentration at half of the fitted maximal effect.

Structure (SMILES)	activation	Potency
CO[C@H]1C[C@@H]2CC[C@@H](C)[C@@](O)(O2)C(=O)C(=O)N2CCCC[C@@H]2C(=O)O[C@H]([C@H](C)C[C@@H]2CC[C@H](OP(C)(C)=O)[C@H](OC)C2)CC(=O)[C@H](C)C=C(C)[C@@H](O)[C@@H](OC)C(=O)[C@H](C)C[C@H](C)C=CC=CC=C1C	24.8% (inactive)	–
Nc1c2ccccc2nc2ccccc12	-7.34% (inactive)	–
CC(C)CCCC(C)N (configuration not stated)	0.565% (inactive)	–
CS[C@H]1SC[C@@H]2C(=O)N(C)[C@H](C(C)C)C(=O)OC[C@H](NC(=O)c3cnc4ccccc4n3)C(=O)N[C@H](C)C(=O)N(C)[C@@H]1C(=O)N(C)[C@H](C(C)C)C(=O)OC[C@H](NC(=O)c1cnc3ccccc3n1)C(=O)N[C@H](C)C(=O)N2C	–	0.0343 µM (active)
O=C(O)CCc1nc2ccccc2[nH]1	0.565% (inactive)	–
Cc1ncc([N+](=O)[O-])n1C	-0.565% (inactive)	–
CC(C)NC[C@@H](O)COc1ccc(CC(N)=O)cc1	-20.9% (inactive)	–
CN(C)CCN(Cc1ccc(Cl)cc1)c1ccccn1	1.96% (inactive)	–
O=c1ccc2ccccc2o1	9.21% (inactive)	–
CCc1c(C)nc2c(-c3cnn(-c4cc(CO)ccn4)c3)c[nH]n2c1=O	5.67% (inactive)	–
CC(=O)OCC(=O)[C@@]1(O)CCC2C3CCC4=CC(=O)CC[C@]4(C)C3[C@@H](O)C[C@@]21C (some centres not stated)	25.1% (inactive)	–
COC(=O)CCCCC(CCSS/C(CCO)=C(\C)N(C=O)Cc1cnc(C)nc1N)SC(C)=O (configuration not stated)	10% (inactive)	–
